Data taken from PubChem BioAssay AID651710 (Broad Institute, 2012).
In all, about 360,000 compounds went through this assay and about 1,600 (0.44%) were called active.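 The calls were made as follows: active = every replicate showing at least 50% inhibition; inconclusive = mean inhibition at least 50% but not in every replicate; inactive = the rest.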 The full list was thinned out, with actives kept by preference.

Target: DNA repair protein RAD52 homolog (Homo sapiens) (UniProt P43351)
Assay: blockers of RAD52 strand annealing activity – biochemical, FRET, single point, set 2, primary screen (AID 651710)
Details: recombinant RAD52 DNA annealing, FRET fluorescence; at 18.7 µM; stronger effect = higher value

DNA repair protein RAD52 homolog (Homo sapiens), sequence (P43351 whole entry, looked up): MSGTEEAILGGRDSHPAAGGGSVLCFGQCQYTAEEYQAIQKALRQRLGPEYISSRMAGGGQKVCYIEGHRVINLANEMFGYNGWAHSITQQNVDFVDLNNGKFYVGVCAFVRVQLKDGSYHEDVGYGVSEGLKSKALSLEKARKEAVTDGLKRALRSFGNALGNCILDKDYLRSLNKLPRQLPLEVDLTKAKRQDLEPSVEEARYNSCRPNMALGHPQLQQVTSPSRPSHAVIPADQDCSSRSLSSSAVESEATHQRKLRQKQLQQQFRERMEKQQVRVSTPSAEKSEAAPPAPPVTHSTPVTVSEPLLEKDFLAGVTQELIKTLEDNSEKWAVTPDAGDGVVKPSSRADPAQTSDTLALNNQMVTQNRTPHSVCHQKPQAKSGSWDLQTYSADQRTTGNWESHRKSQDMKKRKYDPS

SMILES | inhibition
CCC(C)NC1(c2ccccc2)CCCCC1 (stereo not given) | -8.77% (inactive)
COc1ccc2c(c1)[C@@]13CCCCC1[C@@H](C2)NCC3 (stereo not given in full) | -7.04% (inactive)
C[N+]1(C)CCOC(O)(c2ccc(-c3ccc(C4(O)C[N+](C)(C)CCO4)cc3)cc2)C1 (stereo not given) | 70.8% (active)
CCCCCCCCCCCCn1ccc(=N)cc1 | 50% (active)
Clc1ccc([C@@H]2CC3CCC2N3)cn1 (stereo not given in full) | -8.46% (inactive)
O=C(Cc1ccncc1)N1CCCCN2[C@@H](CO)[C@H](c3ccc(-c4ccncc4)cc3)[C@@H]2C1 | -1.75% (inactive)
OC[C@@H]1[C@H]2c3ccccc3NC[C@H]2N1Cc1cccnc1 | 0.281% (inactive)
COc1ccc(C#Cc2ccc([C@H]3[C@H](CO)N4CCCCN(C(=O)Cc5ccccc5)C[C@@H]34)cc2)cc1 | -26.3% (inactive)
O=C(Cc1cccnc1)N1CCCCN2[C@@H](CO)[C@H](c3ccc(C#CC4CCCC4)cc3)[C@@H]2C1 | 11.6% (inactive)
O=C(Cc1ccccc1)N1CCCCN2[C@H](C1)[C@H](c1ccc(C#CC3(O)CCCC3)cc1)[C@@H]2CO | -14.9% (inactive)
CC1=CC(=Cc2sc3ccccc3[n+]2C)C=C(C)O1 | 60.3% (active)
C[C@@H]1CN([C@H](C)CO)C(=O)CCCn2cc(nn2)CO[C@@H]1CN(C)C(=O)Oc1cccc2ccccc12 | -6.69% (inactive)
COc1ccc2c(c1O)-c1cccc3c1[C@@H](C2)N(C)CC3 | 60.5% (active)
COC1=C[C@@H]2[C@@H]3Cc4ccc(OC)c(O)c4[C@]2(CCN3C)CC1=O | -9.71% (inactive)
COC(=O)[C@H]1[C@H](CO)[C@H]2Cn3c(ccc(C4=CCCC4)c3=O)[C@@H]1N2C(=O)CC1CC1 | -4.86% (inactive)
N#Cc1cccc(-c2ccc([C@H]3[C@@H](CO)N4CCCCN(C(=O)Cc5cccnc5)C[C@@H]34)cc2)c1 | -17% (inactive)
O=C(NC[C@@H]1CC[C@H]2NC[C@H]2O1)C1CCCC1 | -11.1% (inactive)
CCOc1cccc(=NC2CCCCC2)c2c(C)[nH]c(C)c12 | 79.1% (active)
COc1cccc(-c2ccc([C@H]3[C@H]4CN(C(=O)Cc5ccncc5)CCCCN4[C@H]3CO)cc2)c1 | -63.8% (inactive)
O=C(O)[C@H]1[C@H](CO)[C@H]2Cn3c(ccc(-c4ccccc4F)c3=O)[C@@H]1N2C(=O)c1cccnc1 | 6.1% (inactive)
O=C(Cc1ccncc1)N1CCCCN2[C@H](CO)[C@@H](c3ccc(C#CC4(O)CCCC4)cc3)[C@H]2C1 | 1.26% (inactive)
O=c1[nH]c2ccccc2n1C1CCN(C(c2ccccc2)c2nnnn2Cc2ccccc2)CC1 (stereo not given) | -11.7% (inactive)
O=C(O)[C@H]1[C@H](CO)[C@H]2Cn3c(cccc3=O)[C@@H]1N2C(=O)c1ccccc1 | 2.96% (inactive)
COc1c(O)ccc2c1-c1c3c(cc4c1C(C2)N(C)CC4)OCO3 (stereo not given) | 6.1% (inactive)
O=C(Cc1ccncc1)N1CCCCN2[C@@H](CO)[C@H](c3ccc(C#CC4(O)CCCC4)cc3)[C@@H]2C1 | -1.57% (inactive)
